# The whole screen tested about 320,000 compounds, of which about 9,100 (2.8%) were called active. Not shown: some 3% with an inconclusive outcome. This is one part of a sample in which actives are shown more often than they occur. Unmarked numbers belong to inactive results. Calls follow the shape of the dose curve; as a rule, active = well fitted activation curve with a large enough effect; inconclusive = small, poorly fitted or top-dose-only effect; inactive = no such curve, though single readings can be large or run the other way.
# Experiment: qHTS Assay for Rab9 Promoter Activators; also: nearly all actives have a fitted effect of over 60% in size; as to activation, negative = inhibition: % of control where 0% means no effect
# Conditions: Huh7 Rab9 promoter-luciferase reporter, luminescence, 24 h; series mostly up to 9.22 µM; activation, negative = inhibition: at the top concentration
# Excerpt: NIH Chemical Genomics Center [NCGC] NIH Molecular Libraries Probe Production centers Network [MLPCN] MLPCN Grant: MH089537-01 Assay Submitter (PI): Yiannis A. Ioannou NCGC Assay Overview: Niemann Pick Type C (NPC) is a rare neurodegenerative lipidosis that is characterized by lipid storage in the endosomal/lysosomal system. Treatment modalities for this devastating disease are currently non-existent due to the severe obstacles associated with accessing the central nervous system with proteins or genes (Ioannou, 2000). We have developed a new paradigm, termed "Orphan Receptor Bypass Therapy" (ORByT), to address these disorders. This paradigm posits the existence of endogenous "suppressor" proteins whose expression can dramatically improve LSD pathogenesis. The goal is the identification/discovery of small chemical compounds that can modulate the expression of these proteins and provide a new treatment modality for these devastating disorders. One such protein whose overexpression reverses aspects of the NPC phenotype is Rab9. We have developed and optimized a cell based luciferase reporter assay in 1536 well format for the identification of up-regulators of the Rab9 promoter.
# The Rab9 promoter is cloned in front of the luciferase reporter gene, therefore […] promoter activation results in luciferase expression. Frozen stock of the Rab9 promoter transfected Huh7 cells were obtained from the laboratory of Dr. Yiannis Ioannou (The Mount Sinai School of Medicine, New York, NY). Cells were propagated and maintained at NCGC in medium containing RPMI-1640 supplemented with 10% FBS, 2mM L-glutamine, and 50ug/ml penicillin/streptomycin. Cells were harvested in and plated for assays in OP-MEM I reduced-serum medium supplemented with 10% FBS. The Amplite luciferase reporter gene assay kit was purchased from ABD Bioquest and prepared/stored according to manufacturers recommendations. qHTS Assay Setup: 1.Dispensed 5ul of Huh7 cells stably expressing Rab9-luciferase at a density of 1500 cells per well 1536-well plates. 2.Incubate cells at 37C, 5% CO2, and 95% humidity for 2 hours. 3.Transferred 23nl per well of compound in DMSO solution. 4.Incubated at 37C, 5% CO2, and 95% humidity for 24 hours. 5.Dispensed 3ul per well of Amplite reagent(ABD Bioquest) per well. 6.Incubate at ambient for 10 minutes. 7.Read using the luminescence protocol on the ViewLux plate reader (Perkin Elmer).
# Potency is read from the fitted curve at half-maximal effect.
SMILES,"activation, negative = inhibition [%]",Potency
Cc1ccc(CSc2ccc(S(=O)(=O)N3CCCCC3)cn2)cc1,-3.41,
Cc1ccccc1OCCC(=O)OCC(=O)NCCc1ccc(S(N)(=O)=O)cc1,-5.42,
O=C(CN1CCN(S(=O)(=O)/C=C/c2ccccc2)CC1)Nc1ccc(N2CCOCC2)cc1,0.34,
CC(=O)Nc1ccc(S(=O)(=O)Nc2cccc(NC(=O)C(C)(C)C)c2)cc1,-4.58,
c1ccc2[nH]c(-c3nc4ccccc4[nH]3)nc2c1,,631 nM (active)
Cc1ccc(OCC(=O)Nc2ccc(-c3nnc(-c4ccco4)o3)cc2)cc1,,2820 nM (active)
COc1ccc(-c2n[nH]c(C)c2-c2ccccc2OC)c(O)c1,-13,
O=C(COC(=O)c1ccc(Oc2ccccc2)cc1)Nc1nnc(-c2ccccc2)o1,-3.52,
COc1ccc2nc(SCc3ccccc3)nc(C)c2c1,,1410 nM (active)
CN(C)S(=O)(=O)c1ccc(C(=O)NCC2(N3CCOCC3)CCCCC2)cc1,0.588,
O=C(NNC(=O)c1ccc(-n2cncn2)c([N+](=O)[O-])c1)c1ccccc1,-1.36,
O=C(CCNC(=O)c1ccccc1)Nc1nc2ccccc2s1,23,
O=C(N/C(=C\c1ccc([N+](=O)[O-])cc1)C(=O)N1CCOCC1)c1cccc(Br)c1,-1.18,
CC1CCCCN1S(=O)(=O)c1ccc(C(=O)Nc2nnc(-c3cccs3)o2)cc1 (centres undefined),-20.4,
c1ccc(CN=C2Nc3ccccc3CS2)nc1,,891 nM (active)
CCC(CC)c1nnc(NC(=O)C2=COCCO2)s1,29,
CCN(CC)c1nc(-c2ccccc2)cc(C(F)(F)F)c1C#N,-1.99,
Cc1nnc2n1N=C(c1ccccc1)CS2,-13.1,
COc1ccc2c(Cl)c(C(=O)NCc3ccco3)sc2c1,,3160 nM (active)
Cc1sc2ncnc(N3CCC(C(=O)Nc4ccc(F)cc4Cl)CC3)c2c1C,-1.62,
O=C(Nn1cnc2ccccc2c1=O)c1ccccc1,-0.0477,
COc1ccc(CNC(=O)c2cc(=O)c3c(C)cc(C)cc3o2)cc1,-1.78,
O=c1oc2ccccc2cc1-c1csc(Nc2ccc(O)cc2)n1,24.9,
CN(CC(=O)Nc1ccc(Cl)c(C(F)(F)F)c1)C(=O)CCC(=O)c1ccccc1,2.04,
Cc1cccc(NC(=O)Nc2ccc3c(c2)OCO3)n1,,2240 nM (active)
Cc1cc(NC(=O)COc2ccccc2C#N)no1,,3550 nM (active)
O=C(Nc1ccc2c(c1)OCO2)c1ccc(N2C(=O)c3ccccc3C2=O)cc1,7.16,

SMILES,"activation, negative = inhibition [%]",Potency
Cc1c(NC(=O)Nc2ccccc2)cccc1[N+](=O)[O-],-9.25,
CC(=O)NS(=O)(=O)c1ccc(NC(=O)C2C3C=CC(C3)C2C(=O)O)cc1 (centres undefined),-3.05,
Cc1onc(-c2ccccc2)c1C(=O)N1CCN(S(=O)(=O)c2ccccc2C(F)(F)F)CC1,1.61,
c1ccc2c(c1)CSc1sccc1C2=C1CCNCC1,-7.46,
O=C(CCc1ccccc1)Nc1ncc([N+](=O)[O-])s1,,2240 nM (active)
Cc1ccc(S(=O)(=O)NCC(=O)Nc2ccc3c(c2)OCCO3)cc1,0.138,
O=C(C(=O)N1CCc2ccccc2C1)N1CCc2ccccc2C1,-5.85,
CCN(CC(=O)NCc1ccc(Cl)cc1)C(=O)c1c(C)noc1C,-2.5,
COc1ccc(-n2nnnc2-c2nc3ccccc3s2)cc1,,2820 nM (active)
CN(CC(=O)NCC(c1ccccc1)N1CCCC1)S(=O)(=O)c1ccc(Cl)cc1 (centres undefined),-1.75,
CC(=O)Cn1ncc(N2CCOCC2)c(Br)c1=O,-3.1,
COc1ccc(NS(=O)(=O)c2cc(NC(=O)CC(=O)c3ccc([N+](=O)[O-])cc3)ccc2C)cc1,-2.92,
Cc1nnc(C)n1/N=C/c1ccc(C(C)C)cc1,0.524,
O=C(NCCc1nnc2ccc(SCC(=O)N3CCOCC3)nn12)c1ccccc1,-2.16,
O=C(CCCCO)c1ccc(O)c(Cl)c1,-2.36,
Cc1c(NC(=O)CSc2nnc(-c3cccnc3)n2N)c(=O)n(-c2ccccc2)n1C,0.783,
CC(=O)c1c(C)[nH]c(C(=O)N2CCN(S(=O)(=O)c3ccc(F)c(F)c3)CC2)c1C,0.546,
COc1cccc(OCC(=O)Nc2ccccc2C(N)=O)c1,,2820 nM (active)
COc1ccc(CNC(=O)CNC(=O)c2sc3ccccc3c2Cl)cc1OC,10.1,
COc1ccccc1N1CCN(C(=O)C2Cc3ccccc3CN2C(=O)c2ccco2)CC1 (centres undefined),-6.97,
Cc1ccc(NC(=O)O/N=C/c2cccc([N+](=O)[O-])c2)cc1,4.71,
CN1CCN(C(=O)c2cnn(-c3ccccc3)c2NC(=O)c2ccc([N+](=O)[O-])cc2)CC1,-0.171,
O=C(N/N=C/c1c(Cl)[nH]c2ccccc12)c1sc2ccccc2c1Cl,-0.784,
CC(C)CNC(=O)C(=O)NCc1ccccc1,-4.96,
CCCCCN(C(=O)CCC(=O)OCC(=O)NCc1ccc(OC)cc1)c1c(N)n(CCCC)c(=O)[nH]c1=O,-0.822,
CCCCn1c(N)c(N(CCC(C)C)C(=O)COC(=O)c2ccc(CC)cc2)c(=O)[nH]c1=O,-0.386,
Cc1ccc(C(=O)NNC(=O)c2cccs2)cc1,,2820 nM (active)

# From PubChem BioAssay AID485297 (National Center for Advancing Translational Sciences (NCATS), 2010)
